{"source": "PubChem BioAssay (NCI)", "note": "This is part of a sample that, as a whole, favours compounds with a hit. Of some 83,000 tested, about 20% had one in any assay.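 Note: values are percent growth. 100 is the growth of untreated cells, values between 100 and 0 indicate rising inhibition; between -100 and 0 indicates cell death.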 The source made the active and inactive calls. Rule for the calls: active = growth percent below 10; inactive = the rest.", "data": [{"system": "SK-MEL-28 melanoma", "experiment": "NCI-60 one-dose screen, 48 h (100 = growth as untreated, 0 = no growth, -100 = all killed)", "conditions": "10 µM", "values": [{"smiles": "Cc1cc2c(c(C)c1Cl)C(=O)/C(=C/c1ccco1)O2", "growth": "107% (inactive)"}, {"smiles": "CN(C)CCNc1cc(-c2ccccc2)nc2ccccc12", "growth": "-90.7% (active)"}, {"smiles": "COc1ccc(CCN2CCC(CN(C)Cc3cnn(-c4ccccc4)c3)CC2)cc1", "growth": "33.4% (inactive)"}, {"smiles": "COc1ccc(/C=C/C(=O)c2c(C)nc3ccccc3c2/C=C/c2ccccc2)cc1O", "growth": "75.2% (inactive)"}, {"smiles": "Nc1n[nH]c2ccc([C@@H]3Nc4ccc5[nH]ncc5c4[C@H]4[C@H]5CCC(C5)[C@H]43)cc12", "growth": "57.7% (inactive)"}, {"smiles": "O=c1c2cc(F)ccc2sc2c(NCCN3CCCC3)nc3ccccc3c12", "growth": "71.6% (inactive)"}, {"smiles": "COc1ccc2sc(N(Cc3cccnc3)C(=O)c3ccc(C#N)cc3)nc2c1", "growth": "50.2% (inactive)"}, {"smiles": "COC(=O)/C(CCC=C(C)C)=C1\\[C@@H](OC(C)=O)C[C@@]2(C)[C@H]1C[C@@H](O)[C@H]1[C@@]3(C)CC[C@H](NC(=O)c4cnccn4)[C@@H](C)[C@@H]3CC[C@@]12C", "growth": "111% (inactive)"}, {"smiles": "CCOc1ccc(Nc2ccnc3cc(Cl)ccc23)cc1", "growth": "31.1% (inactive)"}, {"smiles": "O=C(Nc1ccsc1C(=O)NC1CCCCC1)c1ccc(F)cc1", "growth": "96.4% (inactive)"}, {"smiles": "CCn1c(-c2nonc2Nc2ccc(OC)cc2)nc2ccccc21", "growth": "107% (inactive)"}, {"smiles": "COc1ccc(/C=C2\\N=C(c3ccccc3)N(c3ccc(-c4nc5ccc(C)cc5s4)cc3)C2=O)cc1", "growth": "114% (inactive)"}, {"smiles": "CSc1nc2c(c(=O)[nH]1)N=C1c3ccccc3C(=O)C1C(c1ccccc1)N2", "note": "(stereo not drawn)", "growth": "54% (inactive)"}, {"smiles": "CC1(C)CC2(C)OC2C2(C1)N=NC(=Nc1ccccc1)O2", "note": "(stereo not drawn)", "growth": "70.3% (inactive)"}, {"smiles": "COC(=O)/C(=C\\c1c(-c2ccccc2)[nH]c2ccccc12)S(C)(=O)=O", "growth": "36.1% (inactive)"}, {"smiles": "O=C(NN1C(=O)CSC1c1ccc(Cl)cc1)c1[nH]c2ccc(F)cc2c1-c1ccccc1", "note": "(stereo not drawn)", "growth": "101% (inactive)"}, {"smiles": "CC(=O)n1cc(-c2c[nH]c3ccccc23)c(-c2ccc(Cl)cc2)n1", "growth": "93.7% (inactive)"}, {"smiles": "O=C(N/N=C/c1ccccc1Cl)C(=O)Nc1cccc(C(F)(F)F)c1", "growth": "113% (inactive)"}, {"smiles": "COc1cccc2cc(N(C)c3nc(C)nc4ccsc34)ccc12", "growth": "58.9% (inactive)"}, {"smiles": "O=C(Cn1cc(COc2ncnc3c2cnn3-c2ccccc2)nn1)Nc1cccc2ccccc12", "growth": "100% (inactive)"}, {"smiles": "CCC1=C[C@]2(C3CC(=O)N(c4ccccc4)C3=O)CC(C(C)(C)C)C[C@@H]2[C@@H]2C(=O)N(c3ccccc3)C(=O)[C@H]12", "note": "(stereo partly drawn)", "growth": "92.6% (inactive)"}, {"smiles": "CCCN1CCN(c2ccc3nc(-c4ccc5nc(-c6cc(OC)ccc6OC)[nH]c5c4)[nH]c3c2)CC1", "growth": "99.4% (inactive)"}, {"smiles": "COc1ccc2c(c1)C=C1CSCC3=Cc4cc(OC)ccc4OC13O2", "growth": "60% (inactive)"}, {"smiles": "COc1ccc(-c2nc(-c3ccccn3)c(-c3ccccn3)n2CC(C)C)cc1OC1CCCC1", "growth": "35.9% (inactive)"}, {"smiles": "CCN1C(=O)N(CC)C2C1NC(=S)N2/N=C/C=C/c1ccccc1OC", "note": "(stereo not drawn)", "growth": "56.7% (inactive)"}, {"smiles": "O=C(c1nc2ccccc2[nH]1)C1C(c2ccc([N+](=O)[O-])cc2)C2CC3CCCCC3N2[C@@]12C(=O)Nc1cc(Cl)ccc12", "note": "(stereo partly drawn)", "growth": "44.9% (inactive)"}, {"smiles": "COc1cc(-c2c3c(c(Br)n2Cc2ccccc2)-c2nc(N)sc2CC3)cc(OC)c1OC", "growth": "87.3% (inactive)"}, {"smiles": "Cn1c(C(=O)c2cccc3ccccc23)nc2ccccc21", "growth": "40.8% (inactive)"}, {"smiles": "C1=CC2(C=C1)OC21CCC2(C=CC3(C2)OC3C2CCCCC2)CC1", "note": "(stereo not drawn)", "growth": "105% (inactive)"}, {"smiles": "O=C1/C=C/[C@@H](O)[C@@H]2C[C@@H](O)C[C@H]2/C=C/CCCCO1", "growth": "-8.98% (active)"}, {"smiles": "CS(=O)(=O)Nc1ccc(C(=O)NC(C(=O)NO)c2ccc(-c3cccc(F)c3)cc2)cc1", "note": "(stereo not drawn)", "growth": "91.8% (inactive)"}, {"smiles": "CCN1CCN(c2cc(C)c3cc(NC(=O)c4ccc(OC)c(OC)c4)ccc3n2)CC1", "growth": "51.9% (inactive)"}, {"smiles": "Cc1ccc(OCCCCCCNCCO)c(C)c1", "growth": "15.5% (inactive)"}, {"smiles": "CCOc1ccc2nc(C)cc(Nc3ccc(Br)cc3)c2c1", "growth": "108% (inactive)"}, {"smiles": "Cn1c2c(c(=O)[nH]c1=O)NC1=C(C(=O)c3ccccc31)C1(C=C(O)c3ccccc31)N2", "note": "(stereo not drawn)", "growth": "148% (inactive)"}, {"smiles": "CC(C)(C)c1ccc(C2CC(=O)C3=C(C2)Nc2ccccc2N(C(=O)c2ccccc2Cl)C3c2ccc(F)cc2)cc1", "note": "(stereo not drawn)", "growth": "38.6% (inactive)"}, {"smiles": "Oc1ccc(-c2nc(-c3ccc4oc5ccc(-c6[nH]c(-c7ccc(O)cc7)nc6-c6ccccc6)cc5c4c3)c(-c3ccccc3)[nH]2)cc1", "growth": "77.8% (inactive)"}, {"smiles": "CN(CCc1ccccc1)C(=S)N(C(=O)c1ccc([N+](=O)[O-])cc1)c1ccc(Cl)cc1", "growth": "95.2% (inactive)"}, {"smiles": "Nc1no[n+]([O-])c1-c1nnc2c(n1)-c1ccccc1C2=O", "growth": "81.4% (inactive)"}]}, {"system": "SK-MEL-2 melanoma", "experiment": "NCI-60 one-dose screen, 48 h (100 = growth as untreated, 0 = no growth, -100 = all killed)", "conditions": "10 µM unless noted", "values": [{"smiles": "Cc1cc2c(c(C)c1Cl)C(=O)/C(=C/c1ccco1)O2", "growth": "102% (inactive)"}, {"smiles": "CN(C)CCNc1cc(-c2ccccc2)nc2ccccc12", "growth": "-45.2% (active)"}, {"smiles": "COc1ccc(CCN2CCC(CN(C)Cc3cnn(-c4ccccc4)c3)CC2)cc1", "growth": "37.3% (inactive)"}, {"smiles": "COc1ccc(/C=C/C(=O)c2c(C)nc3ccccc3c2/C=C/c2ccccc2)cc1O", "growth": "66.8% (inactive)"}, {"smiles": "Nc1n[nH]c2ccc([C@@H]3Nc4ccc5[nH]ncc5c4[C@H]4[C@H]5CCC(C5)[C@H]43)cc12", "growth": "29.5% (inactive)"}, {"smiles": "O=c1c2cc(F)ccc2sc2c(NCCN3CCCC3)nc3ccccc3c12", "growth": "91% (inactive)"}, {"smiles": "COc1ccc2sc(N(Cc3cccnc3)C(=O)c3ccc(C#N)cc3)nc2c1", "growth": "109% (inactive)"}, {"smiles": "COC(=O)/C(CCC=C(C)C)=C1\\[C@@H](OC(C)=O)C[C@@]2(C)[C@H]1C[C@@H](O)[C@H]1[C@@]3(C)CC[C@H](NC(=O)c4cnccn4)[C@@H](C)[C@@H]3CC[C@@]12C", "growth": "118% (inactive)"}, {"smiles": "CCOc1ccc(Nc2ccnc3cc(Cl)ccc23)cc1", "growth": "-40.5% (active)"}, {"smiles": "O=C(Nc1ccsc1C(=O)NC1CCCCC1)c1ccc(F)cc1", "growth": "121% (inactive)"}, {"smiles": "CCn1c(-c2nonc2Nc2ccc(OC)cc2)nc2ccccc21", "growth": "105% (inactive)"}, {"smiles": "COc1ccc(/C=C2\\N=C(c3ccccc3)N(c3ccc(-c4nc5ccc(C)cc5s4)cc3)C2=O)cc1", "growth": "85.2% (inactive)"}, {"smiles": "CSc1nc2c(c(=O)[nH]1)N=C1c3ccccc3C(=O)C1C(c1ccccc1)N2", "note": "(stereo not drawn)", "growth": "59% (inactive)"}, {"smiles": "CC1(C)CC2(C)OC2C2(C1)N=NC(=Nc1ccccc1)O2", "note": "(stereo not drawn)", "growth": "76.6% (inactive)"}, {"smiles": "COC(=O)/C(=C\\c1c(-c2ccccc2)[nH]c2ccccc12)S(C)(=O)=O", "growth": "39.1% (inactive)"}, {"smiles": "O=C(NN1C(=O)CSC1c1ccc(Cl)cc1)c1[nH]c2ccc(F)cc2c1-c1ccccc1", "note": "(stereo not drawn)", "growth": "49.3% (inactive)"}, {"smiles": "CC(=O)n1cc(-c2c[nH]c3ccccc23)c(-c2ccc(Cl)cc2)n1", "growth": "97.6% (inactive)"}, {"smiles": "O=C(N/N=C/c1ccccc1Cl)C(=O)Nc1cccc(C(F)(F)F)c1", "growth": "113% (inactive)"}, {"smiles": "COc1cccc2cc(N(C)c3nc(C)nc4ccsc34)ccc12", "growth": "13.1% (inactive)"}, {"smiles": "O=C(Cn1cc(COc2ncnc3c2cnn3-c2ccccc2)nn1)Nc1cccc2ccccc12", "growth": "113% (inactive)"}, {"smiles": "CCC1=C[C@]2(C3CC(=O)N(c4ccccc4)C3=O)CC(C(C)(C)C)C[C@@H]2[C@@H]2C(=O)N(c3ccccc3)C(=O)[C@H]12", "note": "(stereo partly drawn)", "growth": "82.8% (inactive)"}, {"smiles": "CCCN1CCN(c2ccc3nc(-c4ccc5nc(-c6cc(OC)ccc6OC)[nH]c5c4)[nH]c3c2)CC1", "growth": "118% (inactive)"}, {"smiles": "COc1ccc2c(c1)C=C1CSCC3=Cc4cc(OC)ccc4OC13O2", "growth": "52.6% (inactive)"}, {"smiles": "COc1ccc(-c2nc(-c3ccccn3)c(-c3ccccn3)n2CC(C)C)cc1OC1CCCC1", "growth": "-4.88% (active)"}, {"smiles": "CCN1C(=O)N(CC)C2C1NC(=S)N2/N=C/C=C/c1ccccc1OC", "note": "(stereo not drawn)", "growth": "32.6% (inactive)"}, {"smiles": "O=C(c1nc2ccccc2[nH]1)C1C(c2ccc([N+](=O)[O-])cc2)C2CC3CCCCC3N2[C@@]12C(=O)Nc1cc(Cl)ccc12", "note": "(stereo partly drawn)", "growth": "48.3% (inactive)"}, {"smiles": "COc1cc(-c2c3c(c(Br)n2Cc2ccccc2)-c2nc(N)sc2CC3)cc(OC)c1OC", "growth": "101% (inactive)"}, {"smiles": "Cn1c(C(=O)c2cccc3ccccc23)nc2ccccc21", "growth": "9.69% (active)"}, {"smiles": "C1=CC2(C=C1)OC21CCC2(C=CC3(C2)OC3C2CCCCC2)CC1", "note": "(stereo not drawn)", "growth": "104% (inactive)"}, {"smiles": "O=C1/C=C/[C@@H](O)[C@@H]2C[C@@H](O)C[C@H]2/C=C/CCCCO1", "growth": "8.85% (active)"}, {"smiles": "CS(=O)(=O)Nc1ccc(C(=O)NC(C(=O)NO)c2ccc(-c3cccc(F)c3)cc2)cc1", "note": "(stereo not drawn)", "growth": "73.6% (inactive)"}, {"smiles": "CCN1CCN(c2cc(C)c3cc(NC(=O)c4ccc(OC)c(OC)c4)ccc3n2)CC1", "growth": "50.7% (inactive)"}, {"smiles": "Cc1ccc(OCCCCCCNCCO)c(C)c1", "growth": "2.48% (active)"}, {"smiles": "CCOc1ccc2nc(C)cc(Nc3ccc(Br)cc3)c2c1", "growth": "109% (inactive)"}, {"smiles": "Cn1c2c(c(=O)[nH]c1=O)NC1=C(C(=O)c3ccccc31)C1(C=C(O)c3ccccc31)N2", "note": "(stereo not drawn)", "growth": "107% (inactive)"}, {"smiles": "CC(C)(C)c1ccc(C2CC(=O)C3=C(C2)Nc2ccccc2N(C(=O)c2ccccc2Cl)C3c2ccc(F)cc2)cc1", "note": "(stereo not drawn)", "growth": "-11.5% (active)"}, {"smiles": "Oc1ccc(-c2nc(-c3ccc4oc5ccc(-c6[nH]c(-c7ccc(O)cc7)nc6-c6ccccc6)cc5c4c3)c(-c3ccccc3)[nH]2)cc1", "growth": "93.7% (inactive)"}, {"smiles": "CN(CCc1ccccc1)C(=S)N(C(=O)c1ccc([N+](=O)[O-])cc1)c1ccc(Cl)cc1", "growth": "87.9% (inactive)"}, {"smiles": "Nc1no[n+]([O-])c1-c1nnc2c(n1)-c1ccccc1C2=O", "growth": "86.9% (inactive)"}]}]}
